From PubChem BioAssay come the findings set out here.

Several values for one entry are separate records, joined by “and”; a condition that tells them apart may be missing. Equal values may be shown once. Activity calls are given as the source filed them. Unless noted, how the calls were made is not given here.

Experiment [1] is described as follows: compounds altering circadian rhythm period length – cell-based, LOPAC library, luminescence reporter (AID 2774).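 Further: values are relative to mean of DMSO wells on each plate.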 The settings on record: circadian reporter cells, at 7 µM, actives lie on both sides.
The test system of experiment [2] is Hepatitis C virus NS3 helicase. Nature of the experiment: blockers of NS3h binding to ssDNA – biochemical, fluorescence polarization, LOPAC1280 library, primary screen (AID 687035; in the data active means inhibition above about 37%). The settings on record: Purified HCV NS3 helicase, Cy5-dT15 ssDNA binding fluorescence polarization; stronger effect = higher value; concentration not given here.
A short description of experiment [3]: compounds altering Cy5-DNA-NS3h complex signal – biochemical, LOPAC1280, artefact control for HCV NS3 helicase inhibitor project (AID 687037). As to conditions: Cy5-DNA-NS3h complex fluorescence interference counterscreen.
The subject of experiment [4] is Aerobactin synthetase IucA (Klebsiella pneumoniae). Nature of the experiment: inhibition of K. pneumoniae IucA enzyme – biochemical, Tocris library, absorbance (AID 1345561).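 Further: 100% = enzyme without compound and 0% = no enzyme.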 As to conditions: purified IucA enzyme assay, absorbance (OD) read-out; stronger effect = lower value;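 tested at 8 µM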.
The nature of experiment [5]: viability loss with induced miR-34 in A549 – imaging, A549 dox-inducible miR-34, nuclei and caspase counts, primary screen (AID 1347080;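 active means compounds whose cell count with miR-34 switched on is under 0.7 times the count with it off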). As to conditions: A549 miR-34 inducible, Hoechst nuclei count, 48 h.
A short description of experiment [6]: blockers of cellular phospholipid synthesis – cell-based, LOPAC library, screen 4, primary screen (AID 1347384). The settings on record: animal cells, phospholipid biosynthesis inhibition screen; at 10 µM.
A short description of experiment [7]: galactose survival enhancers in mitochondrial complex I cybrids – cell-based, galactose medium, ATP luminescence, primary screen (AID 1645843;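 active means z-score of at least 1.8 in each of two replicates, scored against plate mean and spread of sample wells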;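 further: positive z means more ATP and so rescue of galactose-driven cybrid death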). As to conditions: complex I mutant cybrid cells, 72 h, stronger effect = higher value.
Experiment [8] in a line: chitosan synthesis blockers in C. neoformans – flow cytometry, Cibacron Brilliant Red staining (AID 1347148).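 Further: compound exposure lasted three days at 37 degrees C.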 The settings on record: Cryptococcus neoformans chitosan, stronger effect = lower value; at 10 µM unless noted.
Experiment [9] is described as follows: compounds altering viability of human ES cells (AID 493140).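 Further: cells exposed to compounds for four days before counting.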 As to conditions: human embryonic stem cell survival screen; stronger effect = higher value.
Experiment [10] can be described thus: compounds altering HSF1 focus formation in cells – imaging, Selleck Cancer Library (AID 1347162; in the data active means plate-normalised HSF1 focus index below about 0.46). The settings on record: human cells, HSF1 nuclear foci imaging, at 10 µM; SSMD: measured here: HSF1 foci SSMD mean; cell count: measured here: cell number; plate-normalised HSF1 focus index: stronger effect = lower value.
Setting [11] is: stronger effect = lower value, cell number ratio, induced over uninduced.
[12] abbreviates: measured here: relative caspase fold change +Dox/-Dox.
[13] abbreviates: measured here: total cells with miR-34 induction, stronger effect = lower value.
Setting [14] is: measured here: total cells without miR-34 induction.

With `O=c1[nH]c2cc([N+](=O)[O-])c([N+](=O)[O-])cc2[nH]c1=O`, the period change in [1] is 0.075 h (inactive). Besides, the inhibition in experiment [2] is -4% (inactive). Besides, the fluorescence ratio (interference) in experiment [3] was 1 (inactive). For the same molecule, the remaining activity in [4] is 109% (inactive). Moreover, the fold change in [5] (setting [11]) was 0.955 (inactive) and 0.937 (inactive); in [5] (setting [12]), 1 and 0.778. Further, the cell count was 9840 and 7960 in [5] (setting [13]); 10300 and 8490 in experiment [5] (setting [14]). For the same molecule, the call in experiment [6] was inactive. Further, the z-score in experiment [7] was -0.11 (inactive) and 0.22 (inactive).
With `CC(C)(C)c1cc(O)c(C(C)(C)C)cc1O`, in experiment [4], the remaining activity was 129% (inactive). Besides, the fold change in experiment [5] (setting [11]) is 1.1 (inactive) and 0.907 (inactive); in experiment [5] (setting [12]), 1.08 and 0.716. For the same molecule, the cell count was 1530 and 6190 in [5] (setting [13]); 1390 and 6820 in experiment [5] (setting [14]). Further, the fold fluorescence in [8] is 11.1 [at 224.9 µM] (inactive). The z-score in [7] is -0.7 (inactive).
Consider `O=C(NCCCCCCNC(=O)ON=C1CCCCC1)ON=C1CCCCC1`, for which the remaining activity in [4] is 126% (inactive). Moreover, the fold change in [5] (setting [11]) was 0.722 (inactive) and 0.829 (inactive); in [5] (setting [12]), 1.07 and 1.04. For the same molecule, the cell count was 3570 and 6850 in [5] (setting [13]); 4940 and 8260 in [5] (setting [14]). The fold fluorescence in [8] is 7.89 [at 126.7 µM] (inactive). The z-score in experiment [7] is -0.255 (inactive).
For `CCCCCCCCCCCCCCCC(=O)OC(CC(=O)O)C[N+](C)(C)C` (stereo not given), the period change in experiment [1] is 0.01 h (inactive). For the same molecule, the survival in experiment [9] is 103 (inactive). Further, the inhibition in experiment [2] is -4% (inactive). Moreover, in experiment [3], the fluorescence ratio (interference) is 1 (inactive). Also, in experiment [4], the remaining activity was 122% (inactive). Moreover, the fold change is 1.09 (inactive) and 1.01 (inactive) in experiment [5] (setting [11]); 0.674 and 0.826 in experiment [5] (setting [12]). For the same molecule, the cell count in experiment [5] (setting [13]) was 6530 and 7890; in experiment [5] (setting [14]), 5960 and 7780. For the same molecule, in experiment [6], the result was inactive. The z-score in [7] is -1.29 (inactive) and -1.24 (inactive).
As for `CC(C)(C)c1ccc(S(=O)(=O)/C=C/C#N)cc1`, the period change in experiment [1] was -0.05 h (inactive). Also, in experiment [2], the inhibition is -4% (inactive). In addition, the fluorescence ratio (interference) in experiment [3] was 0.9 (inactive). For the same molecule, the remaining activity in [4] is 114% (inactive). The fold change was 0.996 (inactive) and 0.965 (inactive) in experiment [5] (setting [11]); 0.975 and 1.39 in experiment [5] (setting [12]). The cell count is 4040 and 1980 in [5] (setting [13]); 4060 and 2060 in experiment [5] (setting [14]); 6870 in experiment [10]. In experiment [10], this molecule yielded an SSMD of -5.26. Further, the plate-normalised HSF1 focus index in experiment [10] is 0.733 (inactive). The molecule was called inactive in experiment [6]. In addition, the z-score in experiment [7] is -1.5 (inactive) and -1.04 (inactive).
For the molecule `O=S(=O)(c1cccc2c(Cl)cccc12)N1CCCNCC1`, the period change in experiment [1] is 0.09 h (inactive). For the same molecule, the survival in [9] is 62 (inactive). Also, the inhibition in experiment [2] was -2% (inactive). In addition, the fluorescence ratio (interference) in [3] is 1 (inactive). For the same molecule, in experiment [4], the remaining activity is 97.3% (inactive). The fold change is 1.19 (inactive) and 0.923 (inactive) and 0.938 (inactive) in experiment [5] (setting [11]); 1.59 and 1.07 and 1 in experiment [5] (setting [12]). In addition, the cell count in [5] (setting [13]) is 6430 and 3010 and 7700; in experiment [5] (setting [14]), 5390 and 3260 and 8210. Moreover, in [8], the fold fluorescence was 11.9 [at 153.9 µM] (inactive). Further, the molecule was called inactive in experiment [6]. In addition, the z-score in experiment [7] is -0.995 (inactive) and -0.78 (inactive).
